PubChem BioAssay (Tox21)
The source made the active and inactive calls. Calls come from the whole dose curve; as a rule, active = well fitted activation curve with a large enough effect in the repeat runs; inconclusive = weak or mixed curves; inactive = flat fitted curve, though single readings scatter.

Molecular target: KiSS-1 receptor (Homo sapiens) (UniProt Q969F8)
Assay: Human kisspeptin (KISS1R) small molecule agonists, calcium flux assay in KISS1R-HEK293 cells (AID 1920064)
Conditions: KISS1R-HEK293, calcium flux fluorescence, agonist; series mostly up to 76.8 µM; activation: at the top concentration
Excerpt: National Center for Advancing Translational Sciences [NCATS]
Division of Preclinical Innovation [DPI]
U.S. Environmental Protection Agency [EPA]
National Institutes of Environmental Health Sciences [NIEHS]
National Toxicology Program [NTP]
U.S. Food and Drug Administration [FDA]
Kisspeptin and its receptor KISS1R play key roles in mammalian reproduction due to their involvement in the onset of puberty and control of the hypothalamic-pituitary-gonadal axis such as regulates GnRH release from the hypothalamus. The kisspeptin/KISS1R system also plays a direct role in peripheral organs (including the ovary, testis, uterus, and placenta) and is implicated in reproductive diseases such as miscarriage and polycystic ovary syndrome (PCOS). Abnormal KISS1R activity is associated with abnormal puberty, infertility, endometriosis, and hormone-dependent tumors. The KISS1 receptor (KISS1R, also called GPR54), a G-protein-coupled receptor (GPCR), acts (through phospholipase C) to increase intracellular inositol trisphosphate and then release intracellular calcium stores. Cell-based KISS1R-HEK293 assay is using HEK293 cells that have been genetically engineered to express the human KISS1R, which activity can be measured by calcium signaling. A compound/drug can activate (agonist) KISS1R that can be monitored by levels of intracellular calcium.
KISS1R-HEK293 cells developed by Codex Corp contain human KISS1R gene, which was stably integrated into HEK 293 cells. The compound activation can be detected by fluorescence intensity via calcium flux assay. This cell line has been used to screen the Tox21 10K compound library to identify agonists of KISS1R.
KISS1R-Hek293 cells were dispensed at 1500 cells/4uL/well in 1536-well black wall/clear bottom plates using a multidrop dispenser. After the assay plates were incubated at a 37 C/5% CO2 incubator for 18 hours, 4 microL of Calcium Dye Solution was added to each well. The plates were incubated at 37 C for 1 hour. And then 23 nL of compounds dissolved in DMSO, positive controls, or DMSO only was transferred to the assay plate by a pin tool station. The fluorescence intensity in the plates was measured using FDSS 7000EX kinetic plate reader with a filter set of Ex/Em=480/540 for 3 min at 1 sec intervals. Each test compound was measured at 15 concentrations and in triplicates.
% is set by controls: 0 for no effect and ±100 for the full control effect; potency is the fitted concentration of half-maximal effect.

Sequence of KiSS-1 receptor (Homo sapiens) (Q969F8 whole entry, looked up): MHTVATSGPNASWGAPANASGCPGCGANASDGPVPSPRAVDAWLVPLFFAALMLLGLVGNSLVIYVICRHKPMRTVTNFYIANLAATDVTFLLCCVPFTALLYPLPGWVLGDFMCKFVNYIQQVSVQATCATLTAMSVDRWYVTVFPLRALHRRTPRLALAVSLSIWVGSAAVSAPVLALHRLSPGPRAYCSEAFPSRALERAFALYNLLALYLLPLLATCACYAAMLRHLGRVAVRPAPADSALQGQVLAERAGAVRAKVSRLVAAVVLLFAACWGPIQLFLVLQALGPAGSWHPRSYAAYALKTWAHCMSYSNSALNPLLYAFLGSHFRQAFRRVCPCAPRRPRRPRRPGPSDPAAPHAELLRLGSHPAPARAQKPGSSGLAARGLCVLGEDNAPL

Structure (SMILES)	activation	Potency
CCCC(C)C1(CC)C(=O)N=C(S)NC1=O (stereo not given)	-1.37% [at 35.3 µM] (inactive)	–
CC(C)(C)OC(=O)c1ncn2c1[C@@H]1CCCN1C(=O)c1c(Br)cccc1-2	2.87% [at 35.3 µM] (inactive)	–
CCC(=O)C(CCN(C)C)(c1ccccc1)c1ccccc1	-0.614% [at 35.3 µM] (inactive)	–
ClSC(Cl)(Cl)Cl	-2.87% (inactive)	–
O=C1OC(CCN2CCCCC2)OC1(c1ccccc1)c1ccccc1 (stereo not given)	3.89% [at 35.3 µM] (inactive)	–
O=[N+]([O-])c1cc(C(F)(F)F)c(Cl)c([N+](=O)[O-])c1Nc1ncc(C(F)(F)F)cc1Cl	12.8% (inactive)	–
O=C(NC(=O)c1cc(F)c(F)cc1Cl)Nc1cc(F)ccc1N1CCC(C(=O)O)CC1	9.51% [at 35.3 µM] (inactive)	–
CN(C)CCc1c[nH]c2ccc(O)cc12	1.05% (inactive)	–
CCCC[N+](=O)[O-]	-2.88% (inactive)	–
CCCOc1nn(C(=O)NS(=O)(=O)c2ccccc2C(=O)OC)c(=O)n1C	0.352% (inactive)	–
O=C(Oc1ccc(Br)cc1)N1CCN2CCC1CC2	0.64% (inactive)	–
C=CCOC(=O)C(C)(C)OC(=O)c1cc(-n2c(=O)cc(C(F)(F)F)n(C)c2=O)ccc1Cl	0.591% (inactive)	–
O=[N+]([O-])c1ccc2ccc3cccc4ccc1c2c34	5.44% (inactive)	–
COc1cnc(OC)n2nc(NS(=O)(=O)c3c(OCC(F)F)cccc3C(F)(F)F)nc12	-0.161% (inactive)	–
Cc1ccc(OP(=O)(Oc2ccccc2)Oc2ccccc2)cc1	1.53% (inactive)	–
CCOP(=S)(OCC)SC(CCl)N1C(=O)c2ccccc2C1=O (stereo not given)	3.27% (inactive)	–
COc1nn(CSP(=S)(OC)OC)c(=O)s1	3.79% (inactive)	–
Cc1cc2c3c(c1)C(c1ccccc1)=N[C@@H](NC(=O)c1ccncc1)C(=O)N3CC2	2.74% (inactive)	–
CC(=O)[O-].CC(=O)[O-].CC(=O)[O-].[Sb+3]	14% [at 2.72 µM] (inactive)	–
CN1CC[C@]23c4c5ccc(O)c4O[C@H]2[C@@H](O)C=C[C@H]3[C@H]1C5	-0.385% (inactive)	–

Structure (SMILES)	activation	Potency
C=CCC1(C(C)CC)C(=O)NC(=O)NC1=O (stereo not given)	0.809% [at 35.3 µM] (inactive)	–
S=C=NCCc1ccccc1	1.93% (inactive)	–
NS(=O)(=O)C(F)(F)C(F)(F)C(F)(F)C(F)(F)C(F)(F)C(F)(F)C(F)(F)C(F)(F)F	5.6% (inactive)	–
O=[N+]([O-])c1cc([N+](=O)[O-])c2ccccc2c1	-4.95% (inactive)	–
CC(C)NCC(O)c1ccc([N+](=O)[O-])cc1 (stereo not given)	-2.36% [at 35.3 µM] (inactive)	–
C/C=C/C=O	-3.47% (inactive)	–
C=CC(=O)OCC	0.237% (inactive)	–
C[C@@H](Oc1ccc(Cl)cc1Cl)C(=O)O	-4.21% (inactive)	–
CCC[CH2][Sn]([CH2]CCC)([CH2]CCC)[O]C(=O)c1ccccc1	–	19.5 µM (active)
C1CCC(C2CCCCC2)CC1	0.324% (inactive)	–
CCOP(=S)(OCC)Oc1cc(Cl)c(Br)cc1Cl	-0.708% (inactive)	–
CCOc1cc(Oc2ccc(C(F)(F)F)cc2Cl)ccc1[N+](=O)[O-]	–	inactive
COP(=S)(OC)Oc1ccc(S(N)(=O)=O)cc1	-0.223% [at 35.3 µM] (inactive)	–
CCOC(=O)C(Cl)Cc1cc(-n2nc(C)n(C(F)F)c2=O)c(F)cc1Cl (stereo not given)	1.49% (inactive)	–
CCCCn1cc[n+](C)c1 (tested in a mixture with another compound)	2.11% (inactive)	–
Clc1ccc(-c2ccc(Cl)c(Cl)c2Cl)c(Cl)c1Cl	-0.053% (inactive)	–
CCOC(=O)CC(=O)CCl	-0.24% (inactive)	–
O=[N+]([O-])c1cccc2cccc([N+](=O)[O-])c12	1.53% (inactive)	–
O=C1CN=C(c2ccccc2)c2cc([N+](=O)[O-])ccc2N1	-1.34% [at 35.3 µM] (inactive)	–
Clc1ccc(C2(Cn3cncn3)CC(Br)CO2)c(Cl)c1 (stereo not given)	11.3% (inactive)	–
